The list is not random: actives were taken first. Their share in the collection is about 2.9%.
Integrin act MD: activates integrin-mediated alleviation for muscular dystrophy; alpha7betagal myoblasts, beta-gal FDG fluorescence, 48 h; Potency, µM (series often up to 38.3 µM), for the others: at the top dose activation, actives largely listed as activators; hit rate 0.064% among 350,000; AID 624291;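 further: potency means the concentration at half of the fitted maximal effect; 100% = response of the positive control SU9516; nearly all actives have a fitted effect of over 60% in size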
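Alpha7betagal+/- myoblasts (passage 13) were plated 16-24 hr, then exposed to compounds (1:260 dilution of DMSO stock) for 48 hours at 37C. After MPER lysis, β-galactosidase reporter activity was read as FDG fluorescence (ex 480/em 540) after 30 minutes.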
DRD3 agonist: agonists of human D3 dopamine receptor | P35462 | hit rate 0.58% among 410,000 | AID 652048 | D3R DiscoveRx beta-arrestin cells, luminescence, 90 min | max activation, %; in the data active means max activation above about 30%; further: 0% is about no effect
Target sequence (P35462 whole entry, looked up): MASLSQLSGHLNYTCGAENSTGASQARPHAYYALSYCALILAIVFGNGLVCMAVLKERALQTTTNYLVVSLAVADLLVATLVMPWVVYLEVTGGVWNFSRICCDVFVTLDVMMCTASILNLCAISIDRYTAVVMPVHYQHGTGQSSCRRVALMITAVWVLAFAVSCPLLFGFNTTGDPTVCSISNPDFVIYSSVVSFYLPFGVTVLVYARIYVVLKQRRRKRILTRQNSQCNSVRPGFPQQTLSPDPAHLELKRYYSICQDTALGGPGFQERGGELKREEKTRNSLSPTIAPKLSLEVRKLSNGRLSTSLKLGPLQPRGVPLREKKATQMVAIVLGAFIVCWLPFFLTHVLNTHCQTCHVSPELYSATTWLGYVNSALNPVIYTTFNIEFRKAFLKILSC
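Cells at 1500/well, incubated overnight, then treated with pinned compounds (dopamine as control) for 90 min at 37 degrees C. DiscoveRx reagent added for 30 - 60 minutes at room temperature; luminescence read.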
IDH1 R132H inh: inhibitors of human mutant IDH1 R132H; O75874; IDH1-R132H enzyme, NADPH consumption, diaphorase/resazurin fluorescence; Potency, µM (top dose mostly 76.6 µM), inactives show at the highest dose activity change, negative = inhibition, hits mostly inhibitors; hit rate 0.093% among 390,000; further: potency means the concentration at half of the fitted maximal effect; on the % scale 0 is the no-effect control and ±100 the full control effect; nearly all actives have a fitted effect of over 65% in size
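IDH1-R132H (0.5 ug/mL dispensed) in pH 7.5 Tris buffer was preincubated 30 min with compound, then given a substrate mix of 0.016 mM NADPH and 2 mM alpha-KG for 80 min at room temperature; remaining NADPH was read by diaphorase/resazurin fluorescence.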
B2AR arrestin: beta2AR (human) beta-arrestin recruitment activity; P07550; beta-arrestin recruitment to beta2AR, cell-based reporter; Potency, µM (highest dose often 46.1 µM), for inactives: at the top dose activation, usual class: activators; hit rate 0.02% among 330,000;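 further: potency means the concentration at half of the fitted maximal effect; 0% = DMSO controls and full agonism = EC100 isoproterenol or metaproterenol; nearly all actives have a fitted effect of over 65% in size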
D3 antag: antagonists of human D3 dopamine receptor; P35462; D3R cells, DiscoveRx beta-arrestin luminescence, antagonist mode; hits give low values; max response, negative = inhibition, %; hit rate 2.5% among 360,000; AID 652054; in the data active means max response below about -50%; inconclusive means no clear call, values can overlap the other calls; further: on the % scale 0 is the no-effect control and ±100 the full control effect
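Cells expressing the human receptor were seeded at 1500 cells/well, incubated overnight at 37 degrees C in 5% CO2, then exposed to library compounds with dopamine controls for 90 minutes at 37 degrees C before luminescent detection.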
* = called active by the depositor; ? = inconclusive; . = not tested or not shown; [ ] = another dose, or the depositor's remark. Unless noted, the call rests on the fitted dose curve; in most records, active means well fitted curve in the direction sought with a large enough effect; inconclusive means small, poorly fitted or top-dose-only effect, or another doubt; inactive means no such curve, though single readings can be large; an effect the other way counts as inactive or inconclusive.

SMILES	Integrin act MD	DRD3 agonist	IDH1 R132H inh	B2AR arrestin	D3 antag
CCc1cccc(OCCCCN(CC)CC)c1	-11.1%	-25.3	6.4%	-0.2%	-73.5*
CN1CCC[C@@H]1Cc1c[nH]c2ccc(CCS(=O)(=O)c3ccccc3)cc12	.	-7.8	.	.	.
COCCNc1nc(C)cc(-c2cc(C(=O)NCc3ccccc3)on2)n1	-5.9%	0.9	-1.8%	0.2%	-17.0
Cc1cc(OCCCN2CCC(C(O)(c3ccccc3)c3ccccc3)CC2)ccc1Br	.	-8.7	.	.	-0.5
O=C(NCC1CCCO1)C1CCCN(S(=O)(=O)c2ccc(Cl)cc2)C1 (configuration not stated)	0.0%	33.7*	-1.7%	0.2%	15.6
CC(CN1CCOCC1)OC(=O)/C=C/c1ccccc1 (configuration not stated)	30.6%	-10.1	12.5%	-0.5%	-19.6
CCCOc1ccc(NC(=O)CC2C(=O)N(c3ccccc3)C(=O)N2CCC(C)C)cc1 (configuration not stated)	.	1.4	0.0%	.	.
CC(=O)n1c2ccccc2c2c1c1ccccc1n2C	22.2%	13.4	6.4%	-0.4%	-56.2*
CCOc1ccccc1NC(=O)CC(c1ccc(F)cc1)N1Cc2ccccc2C1=O (configuration not stated)	.	-13.4	-2.1%	.	.
O=C1C2=C(C(=O)c3ccccc31)C1O[C@](c3ccsc3)(Cc3ccccc31)O2	.	.	.	-0.3%[9.22 µM]	.
CCc1cccc(OCCCCNCCCOC)c1	0.0%	-38.9	5.8%	2.2%	-79.3*
C=C[C@]1(C)C[C@@H](OC(=O)CSCCN(CC)CC)[C@]2(C)[C@H](C)CC[C@]3(CCC(=O)[C@H]32)[C@@H](C)[C@@H]1O	.	-24.5	.	.	.
O=C(O)CC(CCc1ccccc1)OC1OC(CO)C(O)C(O)C1O (configuration not stated)	8.8%	32.9*	-16.8%	-0.3%	-0.1
CCNC(=O)C1(C)CCCN(Cc2csc(-c3ccccc3)n2)C1 (configuration not stated)	.	-2.9	.	.	12.1
C[C@H](CO)N1C[C@H](C)[C@@H](CN(C)C(=O)Nc2ccc(C(F)(F)F)cc2)Oc2ccc(NS(=O)(=O)c3cccs3)cc2C1=O	19.4%	30.1*	-6.7%	0.0%	12.0
O=C(Nc1ccc2c(c1)Cc1ccccc1-2)c1ccco1	?	3.8	-4.2%	0.3%	-97.8*
Cc1ccc(C(C)C)c(OCC(=O)Nc2ccc3c(c2)nc(CN2CCCC2)n3C)c1	-39.5%	-12.2	2.1%	0.0%	-67.0*
COc1ccc(S(=O)(=O)N2CCC(C(=O)Nc3ccc(Oc4ccccc4)cc3)CC2)cc1OC	.	19.5	0.0%	.	.
Cc1ccnc(NS(=O)(=O)c2ccc(NC(=O)c3ccc(N4C(=O)CCC4=O)cc3)cc2)n1	25.6%	-2.1	3.4%	0.5%	-5.3
COCCNc1nc(Oc2cccc(NC(C)=O)c2)c2sccc2n1	.	-0.7	.	.	-0.9
COC(=O)[C@@]12CCCN1[C@H](c1ccc(-c3ccc4c(c3)OCO4)c(OC)c1)[C@H]1C(=O)N(C)C(=O)[C@H]12	-10.1%	14.0	-5.7%	0.9%	3.6
O=C(CCN1CCCCCC1)Nc1ccc(F)c(F)c1	21.4%	-11.7	1.7%	-0.1%	-61.9*
CC(=O)O[C@H]1C[C@@H]2CC[C@@H]3[C@H](CC[C@@]4(C)[C@H]3C[C@H](N3CC[N+](C)(C)CC3)[C@@H]4OC(C)=O)[C@@]2(C)C[C@@H]1N1CC[N+](C)(C)CC1	.	12.3	.	.	.
Cc1cccc(-c2nnc(NC(=O)c3ccc(Cl)cc3)o2)c1	-27.4%	-17.8	-2.0%	-0.4%	-96.9*
O=C(CN1CCCc2ccccc21)Nc1cc(S(=O)(=O)N2CCCC2)ccc1Cl	-44.3%	7.6	-2.7%	0.3%	-0.8
Cn1nnc(NC(=S)NC(=O)c2cc(Cl)ccc2Cl)n1	?	-21.2	8.8%	-1.1%	-70.0*
